# According to PubChem BioAssay AID651821 (The Scripps Research Institute Molecular Screening Center, 2012):
# Among all 370,000 compounds or so, about 4,700 (1.3%) were called active. The entries come from a sample that favours actives as a whole. Values without a mark were called inactive.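 Rule for the calls: active = inhibition above the plate cutoff, the mean of all test compounds on that plate plus 3 SD (cut at about 35% in these data); inactive = the rest.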
# Test: small molecules binding CAG repeat RNA – biochemical, fluorescence, primary screen (AID 651821);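 note: 0% = DMSO alone and 100% = 100 µM mitoxantrone as full dye displacement; higher means more dye released from RNA so lower well fluorescence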
# Conditions: r(CAG) RNA repeat, TO-PRO-1 dye displacement fluorescence; at 3 µM; hits give high values
row,SMILES,inhibition
1,CCOC(=O)c1c(-c2ccc(C)cc2C)csc1NC(=O)CSc1nnnn1C,1.95%
2,N#Cc1c(-c2ccc(Cl)cc2)c2c([nH]c1=S)CCCC2,17.9%
3,CO[C@@H]1[C@@H](OC(N)=O)[C@@H](O)C(Oc2ccc3c(O)c(NC(=O)c4ccc(O)c(CC=C(C)C)c4)c(=O)oc3c2C)OC1(C)C (some centres undefined),49.8% (active)
4,CCn1cc(C(=O)N2CCN(C3CCCCC3)CC2)c2cc(OC)c(OC)cc2c1=O,-10.2%
5,O=C(COC(=O)/C=C/c1cccc(Cl)c1)NCc1cccs1,-1.04%
6,CC(C)CNS(=O)(=O)CC1NCCc2ccccc21 (centres undefined),5.19%
7,CC(C)N1CCCCC(NC(=O)c2ccc3ccccc3c2)C1=O (centres undefined),2.21%
8,COc1ccc(CN2C(=O)C(C)S/C2=N/N=C/c2ccco2)cc1 (centres undefined),0.84%
9,C=CCN1C(=O)[C@@H](CC(=O)N2CCN(C(=O)OCC)CC2)[C@]2(C(=O)OCC)CCCCC/C=C/12,1.94%
10,CCOC(=O)[C@@]12CCC3=C1N(CCC3)C(=O)[C@H](CC(=O)N1CCN(C(=O)c3ccco3)CC1)C2,4.55%
11,Cc1cc(OCCCC(=O)Nc2cc(S(=O)(=O)N3CCOCC3)ccc2N2CCOCC2)ccc1Cl,2.46%
12,C=CCn1c(N)cc(=O)nc1SCC(=O)Nc1cccc2ccccc12,3.99%
13,Cc1csc(CN(C)C(=O)CC2C(=O)NCCN2CC(C)(C)C)n1 (centres undefined),-3.94%
14,O=C(Nc1ccc(F)cc1)N1CCCC(c2nc3c(nnn3Cc3ccccc3Cl)c(=O)[nH]2)C1 (centres undefined),0.69%
15,CC(C)(C)n1nc(C2CC2)c(Br)c1NC(=O)c1ccccc1F,2.68%
16,Cc1cc(C)c2nc(-c3cccnc3)cc(C(=O)Nc3ccc(S(=O)(=O)Nc4onc(C)c4C)cc3)c2c1,80.4% (active)
17,CN1C(=O)C2CC(O)C(SC3CC4C(=O)N(C)C(=O)C4CC3O)CC2C1=O (centres undefined),1.65%
18,CCCN1C(=O)c2[nH]nc(-c3ccccc3)c2C1c1ccccc1 (centres undefined),0.38%
19,Cc1ccc(-c2nc3ccc(Br)cn3c2Cc2ccccc2C(F)(F)F)cc1,30.3%
20,COC(=O)c1cc2c(c3c4cc(F)ccc4n(S(=O)(=O)c4ccccc4)c13)C(=O)N(Cc1ccccc1OC)C2,16.2%
21,O=C(COC(=O)c1ccc(Oc2ccccc2)cc1)Nc1nnc(-c2ccccc2)o1,39.7% (active)

row,SMILES,inhibition
1,O=C(CN1CCN(c2ncc(C(F)(F)F)cc2Cl)CC1)Nc1ccc2c(c1)OCO2,-4.82%
2,O=C(O)c1c(NC(=O)N2CCCC2)sc2c1CCCC2,3.93%
3,O=C(C(=O)N1CCC(CNC(=O)c2cccnc2Cl)CC1)c1cccs1,2.4%
4,COCCNC(=O)c1ccc2nc(Cc3ccc(OC)c(OC)c3)oc2c1,-4.89%
5,CCCCOCC1CN(CCCC)S(=O)(=O)c2c(Oc3ccc(F)cc3)cccc2O1 (centres undefined),2.41%
6,CCOC(=O)C1Sc2[nH]c(=O)sc2C(c2ccc(Cl)cc2)C1C(=O)OCC (centres undefined),24.3%
7,C=CCOc1cccc(C2C(C(=O)c3ccc(C)o3)=C(O)C(=O)N2c2nnc(C)s2)c1 (centres undefined),6.27%
8,Cc1c(Cl)cccc1NC(=O)CC1SC(=NCC2CCCO2)NC1=O (centres undefined),-0.81%
9,O=C(COc1ccccc1)Nc1nonc1NC(=O)COc1ccccc1,8.22%
10,COC(=O)[C@]12C[C@H](CC(=O)NCc3ccccc3)C(=O)N(CCC3=CCCCC3)C1=C[C@H](C(C)C)O[C@@H]2C1CC1,3.49%
11,C=CC1=CCN(S(=O)(=O)C(C)(C)C)[C@@H]1CCO,8.95%
12,COC(=O)C1=C(C)N(Cc2cccc(C(F)(F)F)c2)C(=NCc2cccc(C(F)(F)F)c2)NC1c1ccccc1C(F)(F)F (centres undefined),1.52%
13,O=C(CSc1nc2ccccc2n1Cc1ccccc1Cl)N/N=C\c1c[nH]c2ccccc12,12.2%
14,O=C(Nc1nnc(-c2ccccc2)o1)c1cc(-c2cccs2)nc2ccccc12,56.2% (active)
15,COc1ccc(NS(=O)(=O)c2ccc(C(=O)Nc3c(C)n(C)n(-c4ccccc4)c3=O)cc2)cc1,10.7%
16,O=C(Nc1ccc2ccccc2c1)Nc1ccc2snnc2c1,47.6% (active)
17,O=C(NCc1ccccc1)[C@@H]1CCCN1C(=O)[C@@H](NS(=O)(=O)c1ccc(F)cc1F)C1CCCCC1,-1.8%
18,COCc1cc(C(C)=O)ccc1OC,3.9%
19,CCOC(=O)c1c(NC(=O)CN2C(=O)NC3(CCC(C)CC3)C2=O)sc(C)c1CC (centres undefined),-14%
20,CN1CCc2ccccc2C1Cc1ccccc1NC(=O)c1sc2ccccc2c1Cl (centres undefined),-0.7%
21,Cc1ccc(NC(=O)CSc2sc3c(O)cc(=O)[nH]c3c2C#N)cc1C,40.4% (active)

row,SMILES,inhibition
1,Cc1cc(C)cc(NC(=O)N2CCC(N(C)CCC(C)C)CC2)c1,3.3%
2,CC(C)Nc1nnc(SCC(=O)c2c[nH]c3ccccc23)s1,3.39%
3,COc1ccc(Br)c2c1C(=O)CC2,-1.62%
4,O=C(Nc1ccccc1)N1CCN(Cc2nc3ccccc3c(=O)[nH]2)CC1,-0.05%
5,O=S1(=O)c2ccc(N3CCN(Cc4ccccc4F)CC3)cc2Oc2ccccc2CN1Cc1cn(Cc2ccc(Cl)cc2)nn1,12.5%
6,CC(C(=O)Nc1ccc(O)c(C(=O)O)c1)N1C(=O)/C(=C/c2cccs2)SC1=S (centres undefined),87.5% (active)
7,Cn1c2ccccc2c2cc(/C=C(\NC(=O)c3ccccc3)C(=O)NCC(=O)O)ccc21,35.8% (active)
8,OC(c1ccccc1)(c1ccccc1)C1CCN(CCCOc2ccc(-c3ccsc3)cc2)CC1,9.5%
9,CN1[C@H](Cc2ccccc2)COc2cccc(N3CCSCC3)c2S1(=O)=O,4.7%
10,O=C(CN1C(=O)NC(Cc2c[nH]c3ccccc23)C1=O)Nc1ccccc1C(F)(F)F (centres undefined),2.5%
11,Cc1ccc(C(=O)COC(=O)c2cccc(N3C(=O)c4c(C)nc5ccccc5c4C3=O)c2)cc1C,8.76%
12,O=C(OCC(=O)N1CCCCC1)c1ccc(OC(F)(F)F)cc1,-1.21%
13,O=C(C(=O)N1CCC(CNS(=O)(=O)Cc2ccccc2)CC1)c1cc2ccccc2o1,3.81%
14,CC(C)(C)C1C/C(=C/c2ccco2)C(=O)/C(=C/c2ccco2)C1 (centres undefined),44.8% (active)
15,C[C@@H]1ON(C)[C@H]2C[C@H]3c4[nH]c5cccc(-c6ccc7c(c6)OCO7)c5c4CCN3C[C@@H]12,6.14%
16,COc1ccc(S[C@]2(C(=O)N(C)C)CC(=O)N(c3ccc(OC)cc3)[C@@H]2c2ccc(OC)cc2)cc1,2.57%
17,COc1ccc(NS(=O)(=O)c2cc(NC(=O)COc3ccccc3F)ccc2OC)cc1,4.34%
18,O=C(CSc1nc2sc3c(c2c(=O)n1-c1ccccc1)CCCC3)NN=Cc1ccc(OCc2ccccc2)cc1,7.65%
19,CCOC(=O)c1csc(NC(=O)C2CCCN(S(=O)(=O)c3ccc(Cl)s3)C2)n1 (centres undefined),3.09%
20,O=C(CSc1nnc(-c2ccncc2)n1-c1ccc(Cl)cc1)Nc1ccc(C(=O)O)cc1,3.19%
21,CCOC(CNC(=O)C1CCN(S(=O)(=O)c2ccc3nc4c(c(C(=O)O)c3c2)CC(C)CC4)CC1)OCC (centres undefined),25.9%

row,SMILES,inhibition
1,O=C1c2cccc3cccc(c23)C(=O)N1c1cccc(O)c1,4.62%
2,O=S(=O)(c1cccs1)N1CCCc2nc(-c3ccc(Br)cc3)ccc21,4.14%
3,O=C1CCCCC1C(=O)c1ccccc1 (centres undefined),-0.64%
4,C=C1c2c(Cl)ccc(O)c2C(O)=C2C(=O)[C@]3(O)C(O)=C(C(N)=O)C(=O)[C@@H](N(C)C)[C@@H]3[C@@H](O)C12 (some centres undefined),87.2% (active)
5,Cc1cc(C)nc(NS(=O)(=O)c2ccc(N/C=C\C(=O)c3cccs3)cc2)n1,10.2%
6,N#Cc1c(-c2ccccc2)nc(SCc2ccc([N+](=O)[O-])cc2)[nH]c1=O,74% (active)
7,O=C(NCCC1=CCCCC1)C1CCN(S(=O)(=O)c2ccc(Cl)s2)CC1,1%
8,O=C(COc1ccc2c3c(c(=O)oc2c1)CCC3)NC1CCCCC1,-4.24%
9,COc1ccccc1Cc1c(-c2ccc(F)cc2)nc2ccc(C)cn12,6.12%
10,O=C(Nc1cccc(Cl)c1)Nc1ccccc1NS(=O)(=O)c1cccs1,48.5% (active)
11,CC(C)(C)c1ccc(S(=O)(=O)NCC2CCN(C(=O)C(=O)c3cc4ccccc4o3)CC2)cc1,9.84%
12,O=C(NC(=S)Nc1ccccc1C(=O)O)c1ccc(-c2ccc(Br)cc2)o1,69.5% (active)
13,O=C(c1cn(-c2ccccc2)nc1-c1cccnc1)N1CCN(S(=O)(=O)c2ccccc2F)CC1,3.83%
14,Cc1ccc(CSc2nc3[nH]ncc3c(=O)[nH]2)cc1,-3.55%
15,N#Cc1c(-c2ccccc2)cc(-c2ccccc2)nc1SCC(=O)O,55% (active)
16,Cc1c(C)c2cc3c4c(oc3c(C)c2oc1=O)CCCC4,5.96%
17,Cc1ccc(S(=O)(=O)N2[C@@H](c3ccccc3F)C(C(=O)O)=CC[C@H]2c2ccc(Cl)cc2)cc1,60.2% (active)
18,COc1cccc(Cn2cc(COC(=O)Nc3ccc(F)cc3)nn2)c1,0.76%
19,Cc1cccc(N=Nc2c(O)[nH]c3ccc(F)cc23)c1,17.5%
20,C=CCSc1nsc(NC(=O)Nc2cccc(C(C)=O)c2)n1,60.2% (active)
21,COc1ccc(CCNS(=O)(=O)c2ccc(Cl)s2)cc1OC,-4.15%
